# High-throughput results from PubChem BioAssay.
# uPA generation: cell surface uPA generation inhibition; cell surface uPA generation assay, qHTS; AID 540303; actives 0.31% (n = 330,000); Potency, µM (top dose mostly 38.3 µM), for the others: at the highest dose activity change, negative = inhibition, most hits filed as inhibitors; active = well fitted inhibition curve with a large enough effect; inconclusive = small, poorly fitted or top-dose-only effect; inactive = no such curve, though single readings can be large or run the other way; tested in mouse RAW 264.7 cells; note: % is set by controls: 0 for no effect and ±100 for the full control effect; nearly all actives have a fitted effect of over 55% in size
# SMN2 splice up: SMN2 splice variant enhancement; HEK293 SMN2-luciferase splicing reporter, luminescence, 30-36 h; Potency, µM (top dose mostly 46.1 µM), without a hit: at the highest dose activity change, positive = activation, most hits filed as activators; actives 2.8% (n = 210,000); AID 1458; note: % of control where 0% means no effect; nearly all actives have a fitted effect of over 55% in size
#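 HEK293 cells carry an SMN2 […]–luciferase reporter in which exon 7 inclusion puts luciferase in frame. Cells were plated 10-12 h before compound addition, then incubated 30-36 h at 37C. ONE-Glo luminescence was read; sodium butyrate at 4.5 mM final served as control.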
# FLuc counter: firefly luciferase modulation, counter-screen for miR-21 project. purified FLuc, Km substrates, luminescence inhibition. Potency, µM (highest dose often 57.5 µM), for the others: top-dose activity change, negative = inhibition, usual class: inhibitors. actives 6.9% (n = 360,000);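 note: plate controls were vehicle for no effect and reference inhibitor for full effect; nearly all actives have a fitted effect of over 55% in size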
# Target sequence (P08659 whole entry, looked up): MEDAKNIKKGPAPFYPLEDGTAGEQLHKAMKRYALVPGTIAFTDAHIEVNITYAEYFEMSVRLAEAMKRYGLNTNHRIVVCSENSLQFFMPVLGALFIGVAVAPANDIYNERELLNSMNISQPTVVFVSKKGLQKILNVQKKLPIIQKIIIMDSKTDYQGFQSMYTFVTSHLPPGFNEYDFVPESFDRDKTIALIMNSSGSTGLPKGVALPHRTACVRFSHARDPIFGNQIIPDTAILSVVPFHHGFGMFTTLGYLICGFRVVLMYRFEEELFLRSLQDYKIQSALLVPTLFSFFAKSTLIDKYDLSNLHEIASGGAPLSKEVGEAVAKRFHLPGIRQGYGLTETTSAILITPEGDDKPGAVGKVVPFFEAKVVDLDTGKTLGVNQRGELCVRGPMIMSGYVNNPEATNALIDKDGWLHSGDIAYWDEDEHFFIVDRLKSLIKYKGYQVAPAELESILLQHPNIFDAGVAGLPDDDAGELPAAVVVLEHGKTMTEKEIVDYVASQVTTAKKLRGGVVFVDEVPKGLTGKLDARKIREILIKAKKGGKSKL
#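 Biochemical qHTS of compounds, final roughly 60 µM downward over six points, against 10 nM purified firefly luciferase using Km concentrations of substrates (10 uM D-luciferin, 10 uM ATP) in Tris acetate pH 7.5 buffer; luminescence output.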
# Rab9 prom act: Rab9 promoter activation; Huh7 Rab9 promoter-luciferase reporter, luminescence, 24 h; Potency, µM (top dose mostly 9.22 µM), inactives show at the top dose activation, negative = inhibition, usual class: activators; actives 2.8% (n = 320,000); AID 485297; note: % of control where 0% means no effect; nearly all actives have a fitted effect of over 60% in size
#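 Promoter activation is measured as luciferase luminescence in Huh7 cells stably transfected with a Rab9 promoter–luciferase construct, following 24 h compound exposure at 37 °C and 10 min reagent incubation at ambient temperature.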
# ELG1 genotoxic: genotoxicity induction in ELG1-luciferase HEK293T cells; AID 504466; actives 1.3% (n = 330,000); HEK293T ELG1-luciferase reporter, luminescence, 16 h; Potency, µM (titrated, usually from 46 µM), for inactives: at the top dose activity change, positive = activation, most hits filed as activators; note: % of control where 0% means no effect; nearly all actives have a fitted effect of over 60% in size
#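 Step 1: seed 2,000 HEK293T ELG1-luciferase cells per well. Step 2: add compound or DMSO, incubate 16 hr at 37 °C. Step 3: ONE-Glo, 30 min at room temperature, read luminescence.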
# NPC1 prom act: activators of NPC1 promoter. Huh7 NPC1 promoter luciferase reporter, 24 h. Potency, µM (highest dose often 9.22 µM), inactives show top-dose activation, actives largely listed as activators. actives 2.4% (n = 320,000). AID 485313; note: % of control where 0% means no effect; nearly all actives have a fitted effect of over 60% in size
#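 Luciferase expression driven by the NPC1 promoter was measured in stably transfected Huh7 cells after a 24 h compound incubation, using a luciferase reagent and a luminescence read.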
# Starred values were filed as active, the others as inactive; ? = inconclusive; nt = not tested or not shown; ! = repeats disagree; [ ] = dose if it differs, or a comment. Compounds with a hit are over-represented: about 7.3% of the library has one in this group of screens. Unless noted, calls come from the whole dose curve; as a rule, active = well fitted curve in the direction sought with a large enough effect; inconclusive = small, poorly fitted or top-dose-only effect, or another doubt; inactive = no such curve, though single readings can be large; an effect the other way counts as inactive or inconclusive. Potency is the fitted concentration of half-maximal effect.
SMILES,uPA generation,SMN2 splice up,FLuc counter,Rab9 prom act,ELG1 genotoxic,NPC1 prom act
O=C(COC(=O)c1ccc2ccccc2n1)c1ccccc1,5.0%,-20.4%,6.75µM*,-3.2%,-17.4%,-1.6%
CN(C)S(=O)(=O)c1ccc(NC(=O)c2ccc3ncsc3c2)cc1,0.1%,nt,?,14.8%,?,24.4%
CCCN(CCC)c1ncnc2c1cnn2-c1ccc(OC)cc1,-23.1%,?,2.39µM*,0.447µM*,1.16µM*,0.708µM*
Cc1noc(C)c1COc1ccccc1C(=O)N1CCN(S(=O)(=O)c2ccccc2F)CC1,-7.1%,nt,3.8%,-4.8%,23.1µM*,0.6%
O=C(CCl)Nc1cccc(S(=O)(=O)NC2=NCCCCC2)c1,2.51µM*,nt,nt,nt,-9.5%,nt
Cc1ccc(Cn2ccnc2SCC(=O)Nc2ccccc2C(F)(F)F)cc1,nt,nt,-0.4%,nt,nt,nt
Cc1cc(/C=N/NC(=O)c2cccc(N(C)C)c2)c(C)n1-c1cc(C(=O)O)cc(C(=O)O)c1,-0.2%,?,23.9µM*,?,?,16.6%
COc1cccc(/C=N/NC(=O)CNC(=O)c2cccs2)c1O,0.2%,nt,21.3µM*,-8.2%,16.3%,1.2%
COc1ccc(NC(=O)c2ccccc2NC(=O)C2CCCO2)cc1 (configuration not stated),-4.8%,20µM*,-10.1%,?,?,25.7%
Cc1ccccc1OCCn1c(=O)sc2ccccc21,7.1%,-29.9%,-20.3%,0.2%,1.3%,-0.2%
CC(=O)Nc1ccc(N=Cc2c(O)c3ccccc3oc2=O)cc1,14.9%,nt,?,-4.2%,0.5%,-4.1%
N#Cc1ccc(C(=O)N2CCC3CC2c2cc(-c4ccccc4)ccc23)cc1 (configuration not stated),2.8%,nt,nt,nt,nt,nt
CCc1cc(C(=O)c2ccc(OC)cc2)c(N)s1,-2.5%,nt,-2.1%,-1.4%,1.2%,-6.3%
COc1ccc(CN(C)C(=O)c2ccc3c(=O)n4c(nc3c2)CCC4)cc1,5.5%,nt,8.49µM*,1.78µM*,?,2.24µM*
CCOC(=O)c1cccc(NC(=O)CCc2nnc3ccc(N4CCCCC4)nn23)c1,-6.5%,nt,2.0%,-2.6%,-0.3%,-2.5%
O=C(NCc1ccco1)c1cc(-c2ccc(Cl)cc2)on1,nt,-10.9%,-10.9%,?,15.9%,3.16µM*
O=C1c2ccccc2C(=O)N1CCc1c[nH]c2ccccc12,-2.9%,nt,6.75µM*,3.55µM*,?,?
Cc1ccsc1C1C(C#N)=C(N)N(N(C)C)C2=C1C(=O)CC(C)(C)C2 (configuration not stated),3.1%,25.1µM*,-0.3%,-4.0%,-6.9%,-0.8%
O=C1CN(C(=O)c2ccc(S(=O)(=O)N3CCCCC3)cc2)C(c2ccc(F)cc2)c2cc(F)ccc2N1 (configuration not stated),nt,5.4%,3.1%,nt,nt,nt
COC(=O)c1cc(-c2ccc3ccccc3c2)[nH]c(=O)c1C#N,nt,6.4%[9.22 µM],nt,nt,nt,nt
CNC(CC(=O)O)C(=O)O (configuration not stated),nt,-4.0%,nt,nt,nt,nt
COc1cccc(CNC(=O)CN2C(=O)CSc3c2c(C)nn3-c2ccccc2)c1OC,nt,nt,1.8%,nt,nt,nt
Cc1ccc(-n2ncc3c(NC4CCCCCC4)ncnc32)cc1Cl,nt,nt,2.69µM*,nt,nt,nt
Cc1ccsc1C=C1C(=O)c2ccccc2C1=O,-1.5%,8.9%,1.35µM*,?,2.4%,?
O=C(N/N=C/c1ccc(F)cc1)c1ccncc1,-2.0%,nt,-18.3%,3.0%,1.0%,-1.5%
SMILES,uPA generation,SMN2 splice up,FLuc counter,Rab9 prom act,ELG1 genotoxic,NPC1 prom act
CC(C)C(NC(=O)c1ccccc1F)C(=O)OCC(=O)c1ccc(F)cc1 (configuration not stated),0.0%,-2.1%,3.01µM*,?,6.6%,0.6%
COc1ccccc1NC(=O)C1=C(C)Nc2nc(SCc3ccccc3Cl)nn2C1c1ccccn1 (configuration not stated),nt,1.3%,-0.4%,nt,nt,nt
CC(=O)Oc1ccc2c(=O)oc(-c3ccccc3)nc2c1,1.2%,nt,7.57µM*,0.4%,0.8%,0.8%
CC(C)(C)c1ccc(S(=O)(=O)NCC(=O)Nc2ccc(-c3nc4ccccc4s3)cc2)cc1,-0.9%,11.2µM*,?,26.6%,?,-1.6%
COc1ccc(OC)c(C(=O)COC(=O)c2cccnc2Cl)c1,1.8%,4.7%,?,6.3%,1.0%,-5.3%
COc1ccc(-c2nc3n(n2)C(c2ccccc2OC)C(C(=O)Nc2cccnc2)=C(C)N3)cc1 (configuration not stated),nt,-1.2%,-0.4%,nt,nt,nt
COc1ccc(NC(=O)CN(C)C(=O)c2cc3c(s2)CCC(C)C3)cc1 (configuration not stated),10.1%,nt,15.1µM*,3.6%,10.2%,-4.0%
N#Cc1ccc(/C=C/C(=O)c2cccnc2)cc1,?,2.3%,-12.7%,1.4%,?,-11.4%
COc1ccccc1Nc1nc(N)nc(CSC(=S)N2CCCCC2)n1,1.5%,nt,16.9µM*,21.5%,13.8%,6.3%
Cc1cc(C(=O)CN2C(=O)c3ccccc3S2(=O)=O)c(C)n1-c1ccccc1,-10.9%,-15.5%,2.13µM*,-11.1%,-26.7%,-13.5%
CC(=O)Nc1ccc2nc(NC(=O)c3ccc([N+](=O)[O-])o3)sc2c1,-5.2%,nt,21.3µM*,15.8%,-12.8%,12.1%
COc1ccc(CNC(=O)Cc2csc3nc(-c4ccc(C)cc4)cn23)cc1,nt,nt,16.9µM*,nt,nt,nt
Cc1cccn2c(N)c(-c3ccccc3)nc12,-2.8%,27.3%,10.7µM*,3.55µM*,?,?
Cn1c(N)c(C(=O)COC(=O)CCOc2ccc(C(C)(C)C)cc2)c(=O)n(C)c1=O,6.3%,8.7%,21.3µM*,8.0%,3.9%,-3.4%
O=C(CN1CCCCC1)Nc1nc(-c2ccc(Cl)cc2)cs1,2.3%,nt,16.9µM*,1.2%,6.8%,1.3%
CCCCCc1ccc(-c2ccc(OC)cc2)nc1,-4.3%,nt,?,-8.9%,-12.5%,0.1%
CCCCNc1c(-c2cccc(-c3cc(C(C)=O)cs3)c2)nc2ccc(C)cn12,-21.9%,nt,10.7µM*,2.0%,-16.1%,12.2%
O=C(Cc1ccccc1)Nc1ccc(Cl)cn1,0.0%,nt,-10.6%,18.6%,?,-0.4%
Cc1cccnc1NC(=O)c1ccc(OCc2c(C)noc2C)cc1,-13.6%,nt,?,1.1%,?,-4.0%
Cc1cc(N/N=C/c2ccc(F)cc2)nc(NCc2ccccc2)n1,-6.0%,nt,10.7µM*,0.9%,1.3%,14.6%
CCOC(=O)CSc1nc2cc3c(cc2c(=O)n1Cc1ccc(C(=O)NCCc2ccc(OC)c(OC)c2)cc1)OCO3,nt,nt,3.7%,nt,nt,nt
CC(C)(C)c1ccc(S(=O)(=O)NNC(=O)c2cc3ccccc3[nH]2)cc1,0.6%,nt,13.5µM*,12.1%,?,13.7%
Cc1ccc(C(=O)Nc2ccc(OCc3ccccc3)cc2)s1,0.1%,nt,?,29.4%,?,?
COc1cc(OC)cc(C(=O)Nc2ccc(NC(=O)c3ccco3)c(C)c2)c1,5.3%,nt,12µM*,15.4%,?,19.8%
